High-throughput results (PubChem)
PME-1 inh – blocks human protein phosphatase methylesterase 1. Q9Y570. recombinant PME-1, FP-Rh probe fluorescence polarization. inhibition, % at 5.9 µM. 320,000 compounds, 0.53% hits. AID 2130;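 active means inhibition above the campaign mean of all compounds plus 3 SD, cut at about 26% in these data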;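 further: competitive labeling of PME-1 active site by serine hydrolase directed probe; inhibitors block probe labeling so polarization falls and inhibition rises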
PREPL inh – human PREPL enzyme inhibition; Q4J6C6; inhibition, % at 5.96 µM; 320,000 compounds, 0.68% hits; recombinant PREPL, fluorescence polarization activity-based probe; AID 2751; in the data active means inhibition above about 43%
Target sequence (Q4J6C6 whole entry, looked up): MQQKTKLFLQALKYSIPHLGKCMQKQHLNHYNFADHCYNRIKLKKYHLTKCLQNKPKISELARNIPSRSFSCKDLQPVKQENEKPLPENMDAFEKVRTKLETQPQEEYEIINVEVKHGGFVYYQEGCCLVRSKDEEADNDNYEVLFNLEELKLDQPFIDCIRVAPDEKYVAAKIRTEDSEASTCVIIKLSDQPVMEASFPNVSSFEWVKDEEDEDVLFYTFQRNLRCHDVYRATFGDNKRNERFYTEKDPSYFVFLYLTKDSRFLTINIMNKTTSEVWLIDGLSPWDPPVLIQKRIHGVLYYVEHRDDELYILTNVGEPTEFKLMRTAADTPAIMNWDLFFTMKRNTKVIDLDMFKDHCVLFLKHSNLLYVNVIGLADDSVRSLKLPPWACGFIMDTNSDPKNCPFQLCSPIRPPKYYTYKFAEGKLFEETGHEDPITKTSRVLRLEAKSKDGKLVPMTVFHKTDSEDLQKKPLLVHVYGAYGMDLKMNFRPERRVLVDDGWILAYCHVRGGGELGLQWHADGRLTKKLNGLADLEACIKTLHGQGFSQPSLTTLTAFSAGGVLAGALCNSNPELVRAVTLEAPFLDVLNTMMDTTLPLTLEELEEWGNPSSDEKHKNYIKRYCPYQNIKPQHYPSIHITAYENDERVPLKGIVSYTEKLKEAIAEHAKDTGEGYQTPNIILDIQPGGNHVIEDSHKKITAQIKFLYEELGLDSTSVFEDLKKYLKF
LYPLA2 inh – blocks human lysophospholipase 2, a PME1 counter-screen; 320,000 compounds, 0.38% hits; inhibition, % at 5.9 µM; O95372; recombinant LYPLA2, FP-Rh probe fluorescence polarization;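 active means inhibition above the screen-wide mean plus 3 SD, limit set per campaign, cut at about 26% in these data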
GSTO1 counter – GSTO1 inhibition, counter-screen for RBBP9 inhibitors | P78417 | recombinant GSTO1, activity-based probe fluorescence polarization | inhibition, % at 5.96 µM | 300,000 compounds, 1.1% hits;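 active means inhibition above the campaign mean inhibition plus 3 SD, cut at about 35% in these data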
LYPLA1 inh – counter-screen for PME1 inhibitors: inhibitors of human LYPLA1. O75608. recombinant LYPLA1, FP-Rh probe fluorescence polarization. inhibition, % at 5.9 µM. 320,000 compounds, 0.16% hits;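 active means inhibition above the mean of all tested compounds plus 3 SD, set per campaign, cut at about 14% in these data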;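 further: inhibitors block serine hydrolase probe labeling of LYPLA1 so polarization falls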
Fam108B inh – Fam108B inhibition, counter-screen for RBBP9 inhibitors; recombinant Fam108B, FP-Rh probe fluorescence polarization; 300,000 compounds, 0.33% hits; inhibition, % at 9.51 µM;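 active means inhibition above the screen mean inhibition plus 3 SD, computed separately per campaign, cut at about 18% in these data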;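 further: inhibitors lower polarization as less probe binds the enzyme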
LYPLA2 conf – LYPLA2 (human) inhibition, confirmation counter-screen | shares compounds with LYPLA2 inh | recombinant LYPLA2, FP-Rh probe fluorescence polarization | inhibition, % at 5.9 µM | 1,100 compounds, 72% hits | AID 2232;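 active means mean inhibition across replicates above the hit cutoff set in the primary screen, cut at about 26% in these data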;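 further: blocked labeling of the enzyme by serine hydrolase FP-Rh probe lowers polarization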
LYPLA2 gel ABPP – inhibitors of human LYPLA2; AID 652029; shares compounds with LYPLA2 inh; rhLYPLA2 in mouse brain proteome, gel ABPP FP-Rh; inhibition, % at 20 µM; 150 compounds, 30% hits;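 active means inhibition of LYPLA2 enzyme probe labeling above about 50%, limit read from the data; inactive means inhibition below that limit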;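 further: loss of FP-Rh probe labeling of the LYPLA2 gel band measured as band density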
Hits are given with their value; i = inactive; nt = no result given. A selection: hits, their analogues and other compounds. The true share with any hit is near 1.9%.

SMILES	PME-1 inh	PREPL inh	LYPLA2 inh	GSTO1 counter	LYPLA1 inh	Fam108B inh	LYPLA2 conf	others
COc1cccc(-c2cc(C(=O)N3CCN(Cc4ccc5c(c4)OCO5)CC3)on2)c1	i	i	30	i	i	i	29
CCNC(C(=O)c1c[nH]c2c(CC)cccc12)c1ccccc1 (stereo not given)	i	i	i	i	i	i	nt
COc1cccc(NC(=O)c2nnn(CC(=O)Nc3cc(C)cc(C)c3)c2N)c1	i	i	i	i	i	i	nt
O=C(CCCN1C(=O)c2cccc3cccc(c23)C1=O)N1CCN(c2ccc(F)cc2)CC1	i	i	54.3	i	i	i	49.7
C[C@@H](NC(=O)c1ncn(C)c1C(=O)N[C@H](C)c1ccccc1)c1ccccc1	i	i	i	nt	i	nt	nt
Cc1cc(C)c(C#N)c(SCc2[nH]nc3c2C(c2ccc(F)cc2)C(C#N)=C(N)O3)n1 (stereo not given)	i	i	40	i	i	i	36
Cc1[nH]n(-c2ccccc2)c(=O)c1-c1ccccc1	i	i	i	i	i	i	nt
CCc1ccc(OCC(=O)O/N=C(\N)c2ccncc2)c(Br)c1	i	i	i	i	i	i	nt
Cn1c(C(=O)NN)cc2cc(Oc3ccccc3)ccc21	i	i	i	i	i	i	nt
Cc1nc(C(=O)NC2CCCCC2)sc1C1(C)CC(c2cccc([N+](=O)[O-])c2)=NO1 (stereo not given)	i	i	50.3	i	i	i	59.6	LYPLA2 gel ABPP=i
CN(C)S(=O)(=O)c1cccc(NC(=O)c2ccc3nccnc3c2)c1	i	i	i	i	i	i	nt
[S-]c1nnc(-c2ccc(Br)cc2)n1-c1ccccc1.[Zn+2]	i	i	i	i	i	i	nt
Cc1nc2ccccc2nc1OCC(=O)Nc1ccccc1	i	i	i	i	i	i	nt
Cc1cnc(C(=O)N2CCCC(N3CCN(c4cccc(C(F)(F)F)c4)CC3)C2)cn1 (stereo not given)	i	i	25.9	i	i	i	i
COc1ccc(NC2=NCCC(=O)N2Cc2cccs2)cc1	i	i	27	i	i	i	i
Cn1c(SCC(=O)Nc2ccc3cn[nH]c3c2)nnc1-c1cccs1	i	i	29	i	i	i	i
Cc1ccc2c(c1)-c1ccccc1S(=O)(=O)N2	i	i	i	i	i	i	nt
O=C(CN1CCN(C/C=C/c2ccccc2)CC1)NCc1ccc(Cl)cc1	i	i	42	i	i	i	34
O=C(Nc1ccc(Cl)cc1)N1CCN(Cc2ccc3c(c2)OCO3)CC1	i	i	i	i	i	i	nt
O=C(O)c1cccc(-n2cccc2/C=C2\NC(=O)N(Cc3ccc(F)cc3)C2=O)c1	i	i	i	i	i	i	nt
COc1ccc(OC)c(-c2cc(C(=O)Nc3c(C)nn(Cc4ccc(Cl)cc4)c3C)no2)c1	i	i	44	i	i	i	87	LYPLA2 gel ABPP=i
O=C(Nc1ccc(N2CCN(C(=O)c3ccc(Cl)cc3)CC2)cc1)c1cccnc1	i	i	48.0	i	i	i	40.8
CC1(C)NC(C)(C)C(O)(C(N)=O)C1=O (stereo not given)	i	i	27	i	i	i	i
COc1ccc(OC)c(-c2cc(C(=O)Nc3c(C)nn(Cc4ccccc4)c3C)no2)c1	i	i	61	i	i	i	66	LYPLA2 gel ABPP=64
Cc1ccc(OCC(=O)OCC(=O)c2ccccc2)cc1C	i	i	29	i	i	i	i
SMILES	PME-1 inh	PREPL inh	LYPLA2 inh	GSTO1 counter	LYPLA1 inh	Fam108B inh	LYPLA2 conf	others
O=C1C(Cl)=C(N2CCCCC2)C(=O)N1c1ccccc1Cl	i	i	i	i	i	i	nt
Cn1c(-c2ccc(Cl)cc2)cnc1NCc1cc2c(cc1[N+](=O)[O-])OCO2	i	i	51	i	i	i	49
COc1ccc(-c2cc(C3CCN(C(=O)OC(C)(C)C)CC3)[nH]n2)cc1	i	i	27	i	i	i	i
CC(=O)Nc1cccc(-n2nnc(SCC(=O)N(C)c3ccccc3)n2)c1	i	i	34	i	i	i	40
COc1ccc(-c2ccc(=O)n(Cc3ccc([N+](=O)[O-])cc3)n2)cc1	i	i	29	i	i	i	30
c1ccc2c(C3CCO3)cccc2c1 (stereo not given)	i	i	i	nt	i	nt	nt
O=C(O)CN1C(=O)/C(=C\c2cccc(OCc3ccc(Cl)cc3)c2)SC1=S	i	i	27.9	i	i	i	27.1
Cc1cc(F)ccc1NCc1cc2c(cc1[N+](=O)[O-])OCO2	i	i	27	i	i	i	i
CC(=O)NCCc1ccc(C(=O)Cn2cnc3ccccc3c2=O)cc1	i	i	29	i	i	i	39
COc1cccc(NC(=O)CN2C(=O)CSc3ccc(S(=O)(=O)N4CCCCC4)cc32)c1	i	i	40.0	i	i	i	37.7
CC(=O)Nc1cccc(C(=O)OC(C)C(=O)N2CCc3ccccc32)c1 (stereo not given)	i	i	28	i	i	i	28
Cc1cccc(C2NS(=O)(=O)N=C2N)c1 (stereo not given)	i	i	i	i	i	i	nt
O=C(Oc1ccc(Cl)cc1)c1ccc(N2CCOCC2)c([N+](=O)[O-])c1	i	i	33	i	i	i	28
CCC/C(C)=N/NC(=O)c1ccccc1O	i	i	i	i	i	i	nt
CCCCCCCOc1ccc(OC(=O)c2cccnc2)cc1	i	i	41	i	i	i	48
COc1ccc(Oc2nc3c(C)cccn3c(=O)c2/C=C(\C#N)C(N)=O)cc1	i	i	i	i	i	i	nt
COc1ccc2[nH]cc(CCNC(=O)CS(=O)(=O)Cc3ccccc3)c2c1	i	i	i	i	i	i	nt
Cc1ccc(NC(=O)c2cccc(Oc3ccc([N+](=O)[O-])cc3)c2)c(C(=O)O)c1	i	i	26	i	i	i	38
CCCCCCCOc1ccc(OC(=O)c2ccncc2)cc1	i	i	32	i	i	i	49
O=[N+]([O-])c1ccc(Oc2ccc(/C=N/O)cc2)nc1	i	i	41	i	i	i	26
